Records with an inconclusive call do not appear. Calls of active or inactive are those of the source. Calls come from the whole dose curve; as a rule, active = well fitted curve in the direction sought with a large enough effect; inconclusive = small, poorly fitted or top-dose-only effect, or another doubt; inactive = no such curve, though single readings can be large; an effect the other way counts as inactive or inconclusive.
Biological target: Rap guanine nucleotide exchange factor 3 (Homo sapiens) (UniProt O95398)
Test: Confirmatory qHTS for antagonist of cAMP-regulated guanine nucleotide exchange factor 3 (EPAC1) (AID 1645880); note: nearly all actives have a fitted effect of over 55% in size;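 for activity, negative = inhibition: plate controls were DMSO only for no effect and full effect of the ATA control for full effect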
Conditions: EPAC1 Rap1B-BODIPY-GDP exchange, fluorescence; activity, negative = inhibition: at 115 µM (top of the series)
Summary of the method: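 Nucleotide exchange uses 100 nM EPAC1, 250 nM RAP1B-BODIPY-GDP and 50 uM GDP, with compounds in a concentration-titration series. After 5 min at room temperature, fluorescence (480 nm ex/540 nm em) is read every 5 min for 30 min. Data are normalized to control ATA and DMSO.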
Potency is the fitted concentration of half-maximal effect.

Chain of Rap guanine nucleotide exchange factor 3 (Homo sapiens) (O95398 whole entry, looked up): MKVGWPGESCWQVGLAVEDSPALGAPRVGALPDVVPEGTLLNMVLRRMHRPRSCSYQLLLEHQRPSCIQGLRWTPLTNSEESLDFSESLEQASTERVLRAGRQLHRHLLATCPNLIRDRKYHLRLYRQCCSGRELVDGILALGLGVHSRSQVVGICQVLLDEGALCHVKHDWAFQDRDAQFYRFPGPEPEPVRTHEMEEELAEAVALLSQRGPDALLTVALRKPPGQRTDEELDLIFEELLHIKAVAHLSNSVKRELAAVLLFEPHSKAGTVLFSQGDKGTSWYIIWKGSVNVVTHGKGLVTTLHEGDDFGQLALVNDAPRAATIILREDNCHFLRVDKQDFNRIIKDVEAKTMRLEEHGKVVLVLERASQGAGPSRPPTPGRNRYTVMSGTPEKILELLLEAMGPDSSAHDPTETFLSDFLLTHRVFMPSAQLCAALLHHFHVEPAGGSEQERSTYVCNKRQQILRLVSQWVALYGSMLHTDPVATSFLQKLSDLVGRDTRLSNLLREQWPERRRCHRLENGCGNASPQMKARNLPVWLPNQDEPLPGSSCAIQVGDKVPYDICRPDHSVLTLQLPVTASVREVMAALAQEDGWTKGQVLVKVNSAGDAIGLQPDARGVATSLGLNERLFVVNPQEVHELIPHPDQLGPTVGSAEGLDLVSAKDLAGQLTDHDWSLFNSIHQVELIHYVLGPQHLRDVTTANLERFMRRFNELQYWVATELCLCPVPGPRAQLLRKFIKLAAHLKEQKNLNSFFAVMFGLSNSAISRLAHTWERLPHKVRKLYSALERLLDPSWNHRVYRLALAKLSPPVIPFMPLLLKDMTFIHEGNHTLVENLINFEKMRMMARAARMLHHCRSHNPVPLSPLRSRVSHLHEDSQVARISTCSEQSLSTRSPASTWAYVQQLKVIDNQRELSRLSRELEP

activity, negative = inhibition, inactive:
CC1CN(c2nc3ccccc3cc2-c2ccccc2)CC(C)O1 (stereo not given) -18.6%, COC(=O)c1cccc(F)c1C(=O)c1cccc2ccccc12 -24.3%, COC(=O)c1cn(S(=O)(=O)c2ccccc2)c2ccccc12 -7.4%, O=C1OC(c2ccccc2)(c2ccccc2)c2ccsc21 -11.5%, Cc1oc2cc(Br)c(O)c(Br)c2c1-c1ccccc1 -29.8%, COc1ccc(S(=O)(=O)N2CCCC2)c(Cl)c1Cl -9.52%, Cn1ccc2c(N3CCCCCCC3)cc3c(c21)C1CCC3O1 (stereo not given) -19.8%, COc1ccc(/C=C/C(=O)c2ccc(Cl)cc2)c(OC)c1 -29.3%, CCCCC1=C(C(=O)OCC)C(C(=O)OCC)Oc2ccccc21 (stereo not given) -26.4%, CC(OC(=O)c1ccccc1Oc1ccccc1)C(=O)NC1CC1 (stereo not given) -18.7%, O=C(O)CCNC(=O)c1ccc(NC(=O)C(c2ccccc2)c2ccccc2)cc1 -5.87%, CCC(=O)OC1CC(C)N(C(=O)c2ccccc2)c2ccc(C)cc21 (stereo not given) -19.1%, CNc1snc(C)c1C(=O)OCC(=O)Nc1ccc(C)cc1F -24.9%, COc1ccc2c(c1)CCc1c(C(=O)N3CCCc4ccccc43)noc1-2 -20.6%, O=C(c1noc2c1CCc1ccccc1-2)N1CCCc2ccccc21 -29.7%, CCOc1cc(C)c(S(=O)(=O)N2CCCCC2)cc1C -24.9%, CCCCn1nnnc1C(c1cc2ccccc2o1)N1CCN(c2cc(C)nc3ccccc23)CC1 (stereo not given) -14.9%, COCCN(CCOC)Cc1cc(=O)oc2cc(OC)c(Cl)cc12 -16.8%, COc1ccccc1N(C)c1cc2c(c3c1ccn3C)C1CCC2O1 (stereo not given) -10.6%, CC1CCCN(C2(O)C(=O)Nc3c(C(F)(F)F)cccc32)C1 (stereo not given) -27.5%, COC(=O)C1=NN(c2ccccc2)C2(S1)SC(C(C)=O)=C(C)N2c1ccccc1 (stereo not given) -9.28%, COC(=O)c1cn(C(=O)c2ccc(C)cc2C)c2ccccc12 -13.3%, O=C(COc1ccc(Br)cc1Cl)c1ccc[nH]1 -29.3%, C=CCN(CC=C)Cc1cc(=O)oc2cc(C)cc(C)c12 -0.588%, Cc1ccn2c(-c3csc(NCc4ccccc4)n3)c(C)nc2c1 -24.2%, COc1ccc(C2CC(=O)Oc3ccc(OC)cc32)cc1 (stereo not given) -24.4%, COc1cnc(-c2ccccc2)nc1Sc1ccccc1 -13.7%, CC(=O)N1N=C2c3ccccc3CCC2C1c1cccs1 (stereo not given) -15.2%, Cc1ccc(O)c(C(=O)c2cc(C#N)c(=O)n(-c3nccs3)c2)c1 67.7%, Cc1cccc2c1NC(=O)C2(O)N1CCCC(C)C1 (stereo not given) -20.5%, COc1cc(N)ccc1-c1cc2ccccc2oc1=O -14.4%, O=C(c1ccccc1F)n1c2c(c3ccccc31)CCCC2 -18.6%, COC(=O)c1cn(C(=O)c2ccc(OC)c(OC)c2)c2ccccc12 -17.6%, COC(=O)c1ccc2nc(-c3ccc(Cl)cc3)c(Cc3cccc(F)c3)n2c1 -5.72%, COc1ccc(Cl)cc1NC(=O)CN1c2ccccc2CC1C (stereo not given) -29%, Cc1ccc(-c2nn3cnnc3c3ccccc23)cc1C -28.7%, COc1ccc(C2CC(=O)Oc3cc(C)c(Cl)cc32)cc1 (stereo not given) -14.8%, CC(C)CN(C(=O)c1ccco1)c1nc2ccccc2s1 -26.1%, COC(=O)c1ccc2nc(-c3ccc(F)cc3)c(Cc3ccsc3)n2c1 -11.1%

Potency, active:
O=c1ccc(NS(=O)(=O)c2ccc(Cl)cc2)cn1Cc1ccc(Cl)c(Cl)c1 75.7 µM

Biological target: Rap guanine nucleotide exchange factor 3 (Homo sapiens) (UniProt O95398)
Test: Confirmatory qHTS for agonist of cAMP-regulated guanine nucleotide exchange factor 3 (EPAC1) (AID 1645881); note: nearly all actives have a fitted effect of over 75% in size;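 for activation: EPAC1 catalysed release of BODIPY-GDP from Rap1B seen as fluorescence loss; 100% = effect of cAMP agonist control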
Conditions: EPAC1 Rap1B BODIPY-GDP exchange fluorescence; series mostly up to 154 µM; activation: at the top concentration

activation, inactive:
CC1CN(c2nc3ccccc3cc2-c2ccccc2)CC(C)O1 (stereo not given) 0.485%, COC(=O)c1cccc(F)c1C(=O)c1cccc2ccccc12 11.6%, COC(=O)c1cn(S(=O)(=O)c2ccccc2)c2ccccc12 26.2%, O=C1OC(c2ccccc2)(c2ccccc2)c2ccsc21 3.73%, Cc1oc2cc(Br)c(O)c(Br)c2c1-c1ccccc1 26.3%, COc1ccc(S(=O)(=O)N2CCCC2)c(Cl)c1Cl 5.55%, Cn1ccc2c(N3CCCCCCC3)cc3c(c21)C1CCC3O1 (stereo not given) 17.6%, COc1ccc(/C=C/C(=O)c2ccc(Cl)cc2)c(OC)c1 19.9%, CCCCC1=C(C(=O)OCC)C(C(=O)OCC)Oc2ccccc21 (stereo not given) -5.14%, CC(OC(=O)c1ccccc1Oc1ccccc1)C(=O)NC1CC1 (stereo not given) 7.64%, O=C(O)CCNC(=O)c1ccc(NC(=O)C(c2ccccc2)c2ccccc2)cc1 10.9%, CCC(=O)OC1CC(C)N(C(=O)c2ccccc2)c2ccc(C)cc21 (stereo not given) 5.04%, CNc1snc(C)c1C(=O)OCC(=O)Nc1ccc(C)cc1F -1.17%, COc1ccc2c(c1)CCc1c(C(=O)N3CCCc4ccccc43)noc1-2 12.5%, O=C(c1noc2c1CCc1ccccc1-2)N1CCCc2ccccc21 10.3%, CCOc1cc(C)c(S(=O)(=O)N2CCCCC2)cc1C 22.8%, CCCCn1nnnc1C(c1cc2ccccc2o1)N1CCN(c2cc(C)nc3ccccc23)CC1 (stereo not given) 14.4%, COCCN(CCOC)Cc1cc(=O)oc2cc(OC)c(Cl)cc12 0.865%, COc1ccccc1N(C)c1cc2c(c3c1ccn3C)C1CCC2O1 (stereo not given) 18.3%, CC1CCCN(C2(O)C(=O)Nc3c(C(F)(F)F)cccc32)C1 (stereo not given) 7.31%, COC(=O)C1=NN(c2ccccc2)C2(S1)SC(C(C)=O)=C(C)N2c1ccccc1 (stereo not given) 13.5%, COC(=O)c1cn(C(=O)c2ccc(C)cc2C)c2ccccc12 9.26%, O=C(COc1ccc(Br)cc1Cl)c1ccc[nH]1 22.5%, C=CCN(CC=C)Cc1cc(=O)oc2cc(C)cc(C)c12 21.6%, Cc1ccn2c(-c3csc(NCc4ccccc4)n3)c(C)nc2c1 15.3%, COc1ccc(C2CC(=O)Oc3ccc(OC)cc32)cc1 (stereo not given) -1.01%, COc1cnc(-c2ccccc2)nc1Sc1ccccc1 9.21%, CC(=O)N1N=C2c3ccccc3CCC2C1c1cccs1 (stereo not given) 7.22%, Cc1cccc2c1NC(=O)C2(O)N1CCCC(C)C1 (stereo not given) -0.644%, COc1cc(N)ccc1-c1cc2ccccc2oc1=O 1.56%, O=C(c1ccccc1F)n1c2c(c3ccccc31)CCCC2 9.48%, COC(=O)c1cn(C(=O)c2ccc(OC)c(OC)c2)c2ccccc12 16%, COC(=O)c1ccc2nc(-c3ccc(Cl)cc3)c(Cc3cccc(F)c3)n2c1 6.57%, COc1ccc(Cl)cc1NC(=O)CN1c2ccccc2CC1C (stereo not given) 13.5%, Cc1ccc(-c2nn3cnnc3c3ccccc23)cc1C 3.27%, O=c1ccc(NS(=O)(=O)c2ccc(Cl)cc2)cn1Cc1ccc(Cl)c(Cl)c1 5.8%, COc1ccc(C2CC(=O)Oc3cc(C)c(Cl)cc32)cc1 (stereo not given) 18.5%, CC(C)CN(C(=O)c1ccco1)c1nc2ccccc2s1 22.9%, COC(=O)c1ccc2nc(-c3ccc(F)cc3)c(Cc3ccsc3)n2c1 5.46%

Potency, active:
Cc1ccc(O)c(C(=O)c2cc(C#N)c(=O)n(-c3nccs3)c2)c1 100 µM
